These results are taken from publication PMC7862700, “An all-to-all approach to the identification of sequence-specific readers for epigenetic DNA modifications on cytosine”.

What all share (assay): DAPPL (digital affinity profiling via proximity ligation, sequencing); 10 mM Tris-HCl pH 7.5, 50 mM NaCl, 1 mM DTT, 4% glycerol, room temperature, 30 min; GST-TFs on glutathione beads, 16-mer random dsDNA library, 0.1% formaldehyde crosslink after washing; high values mean tight binding
The target of one experiment is T1, FEV (Homo sapiens, UniProt Q99581 1-238).
T1 sequence: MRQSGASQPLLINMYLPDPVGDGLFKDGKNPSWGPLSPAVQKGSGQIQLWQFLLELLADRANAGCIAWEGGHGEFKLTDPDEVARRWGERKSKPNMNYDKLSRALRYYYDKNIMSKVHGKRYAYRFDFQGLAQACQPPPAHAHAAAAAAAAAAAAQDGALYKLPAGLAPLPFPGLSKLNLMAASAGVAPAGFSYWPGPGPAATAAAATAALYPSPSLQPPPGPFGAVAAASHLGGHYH
Particulars: protein: recombinant; tags: N-terminal GST; dsDNA, one strand shown. The method in brief:
(§1)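 Each value of binding signal is a hexamer's read frequency for a factor divided by the same hexamer's frequency in the tag-only sample. Barcoded, bead-captured GST fusions of human transcription factors made in yeast were pooled with that sample and incubated with 200 nmole of a random double-stranded 16-mer DNA library in Tris/NaCl/DTT/glycerol buffer at room temperature for 30 min. Washing, 0.1% formaldehyde crosslinking, proximity ligation, PCR and Illumina NextSeq500 sequencing followed.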

In another experiment the target is ETV5 (Homo sapiens, UniProt P41161 1-510). The following applies: protein: recombinant; tags: N-terminal GST; dsDNA, one strand shown. The method in brief:
as §1

The next experiment deals with HSF1 (Homo sapiens, UniProt Q00613 1-529). Particulars: protein: recombinant; tags: N-terminal GST; chain copies: 3; dsDNA, one strand shown. In outline: as §1
HSF1, sequence (Q00613 whole entry): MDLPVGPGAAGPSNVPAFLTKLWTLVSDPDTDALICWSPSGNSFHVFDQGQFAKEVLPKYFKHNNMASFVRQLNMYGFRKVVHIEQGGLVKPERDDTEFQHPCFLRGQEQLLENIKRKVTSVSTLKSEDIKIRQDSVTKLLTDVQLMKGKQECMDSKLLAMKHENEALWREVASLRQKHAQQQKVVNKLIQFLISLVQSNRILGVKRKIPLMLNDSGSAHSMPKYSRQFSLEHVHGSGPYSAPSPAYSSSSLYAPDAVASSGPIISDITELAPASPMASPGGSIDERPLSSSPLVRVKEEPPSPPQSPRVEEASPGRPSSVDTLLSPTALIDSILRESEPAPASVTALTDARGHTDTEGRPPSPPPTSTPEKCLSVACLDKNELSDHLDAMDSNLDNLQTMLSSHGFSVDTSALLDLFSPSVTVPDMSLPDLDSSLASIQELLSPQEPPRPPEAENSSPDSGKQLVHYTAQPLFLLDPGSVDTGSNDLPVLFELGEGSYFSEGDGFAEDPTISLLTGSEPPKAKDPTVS
A further experiment deals with T2, SPIC (Homo sapiens, UniProt Q8N5J4 1-248).
T2 sequence: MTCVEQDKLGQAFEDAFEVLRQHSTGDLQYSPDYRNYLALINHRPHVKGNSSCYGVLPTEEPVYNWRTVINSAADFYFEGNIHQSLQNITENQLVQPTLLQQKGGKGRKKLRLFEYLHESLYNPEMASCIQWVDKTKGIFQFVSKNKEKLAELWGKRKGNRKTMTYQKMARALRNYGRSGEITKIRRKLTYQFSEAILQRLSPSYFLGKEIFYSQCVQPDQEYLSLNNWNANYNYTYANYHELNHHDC
The following applies: protein: recombinant; tags: N-terminal GST; dsDNA, one strand shown. In outline: as §1

The next experiment deals with ELF4 (Homo sapiens, UniProt Q99607 1-663). The following applies: protein: recombinant; tags: N-terminal GST; dsDNA, one strand shown. In outline: as §1
ELF4, sequence (Q99607 whole entry): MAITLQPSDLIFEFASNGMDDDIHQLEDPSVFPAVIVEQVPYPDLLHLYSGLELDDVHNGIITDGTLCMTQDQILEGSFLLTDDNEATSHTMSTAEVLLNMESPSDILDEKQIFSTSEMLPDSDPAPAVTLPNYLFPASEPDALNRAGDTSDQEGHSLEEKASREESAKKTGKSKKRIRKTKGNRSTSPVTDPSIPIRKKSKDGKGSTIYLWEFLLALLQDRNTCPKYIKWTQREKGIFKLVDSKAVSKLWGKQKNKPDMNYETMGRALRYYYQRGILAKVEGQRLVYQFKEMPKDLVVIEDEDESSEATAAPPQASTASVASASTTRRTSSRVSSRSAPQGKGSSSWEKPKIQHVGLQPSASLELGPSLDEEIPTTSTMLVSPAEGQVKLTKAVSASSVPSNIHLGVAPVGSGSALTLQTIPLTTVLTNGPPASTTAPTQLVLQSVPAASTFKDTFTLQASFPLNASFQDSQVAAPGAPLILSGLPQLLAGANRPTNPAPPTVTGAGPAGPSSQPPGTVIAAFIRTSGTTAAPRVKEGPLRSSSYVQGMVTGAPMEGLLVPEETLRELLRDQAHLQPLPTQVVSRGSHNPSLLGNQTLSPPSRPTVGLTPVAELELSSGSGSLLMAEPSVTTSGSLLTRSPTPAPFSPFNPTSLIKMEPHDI
The target in the next experiment is T3, ELK4 (Homo sapiens, UniProt P28324-2 1-405).
T3 sequence: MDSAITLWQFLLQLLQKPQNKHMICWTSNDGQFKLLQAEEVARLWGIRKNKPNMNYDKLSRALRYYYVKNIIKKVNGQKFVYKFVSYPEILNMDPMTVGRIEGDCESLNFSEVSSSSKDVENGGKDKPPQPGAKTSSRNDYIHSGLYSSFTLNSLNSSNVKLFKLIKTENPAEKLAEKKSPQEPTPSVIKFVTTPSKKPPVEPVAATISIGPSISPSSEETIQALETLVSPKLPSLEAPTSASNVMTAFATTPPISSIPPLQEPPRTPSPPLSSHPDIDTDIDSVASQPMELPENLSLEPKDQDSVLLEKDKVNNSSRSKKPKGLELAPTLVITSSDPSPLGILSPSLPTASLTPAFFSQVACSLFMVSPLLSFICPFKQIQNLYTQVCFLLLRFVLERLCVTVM
The following applies: protein: recombinant; tags: N-terminal GST; dsDNA, one strand shown. The method in brief:
as §1

The target in a further experiment is T4, ETV2 (Homo sapiens, UniProt O00321 1-342).
T4 sequence: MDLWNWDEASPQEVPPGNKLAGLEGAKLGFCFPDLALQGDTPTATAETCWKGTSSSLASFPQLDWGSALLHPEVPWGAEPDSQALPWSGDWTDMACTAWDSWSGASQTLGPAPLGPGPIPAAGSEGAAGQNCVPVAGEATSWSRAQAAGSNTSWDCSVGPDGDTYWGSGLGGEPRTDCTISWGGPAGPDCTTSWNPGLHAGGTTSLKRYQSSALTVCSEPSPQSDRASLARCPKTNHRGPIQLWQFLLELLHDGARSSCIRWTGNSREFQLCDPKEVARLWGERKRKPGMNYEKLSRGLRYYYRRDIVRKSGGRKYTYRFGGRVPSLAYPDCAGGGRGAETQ
Particulars: protein: recombinant; tags: N-terminal GST; dsDNA, one strand shown. The method in brief:
as §1

The next experiment deals with T5, ELF3 (Homo sapiens, UniProt P78545 1-371).
T5 sequence: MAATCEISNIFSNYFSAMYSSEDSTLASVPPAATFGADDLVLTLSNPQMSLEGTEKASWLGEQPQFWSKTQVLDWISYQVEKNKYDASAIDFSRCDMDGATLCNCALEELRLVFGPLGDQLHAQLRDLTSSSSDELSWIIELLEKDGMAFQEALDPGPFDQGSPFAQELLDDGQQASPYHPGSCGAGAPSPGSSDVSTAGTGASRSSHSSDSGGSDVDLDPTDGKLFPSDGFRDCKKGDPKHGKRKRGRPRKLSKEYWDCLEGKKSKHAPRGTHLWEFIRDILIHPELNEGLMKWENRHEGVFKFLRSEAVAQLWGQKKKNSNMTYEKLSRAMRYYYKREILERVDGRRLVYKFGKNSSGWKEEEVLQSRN
The following applies: protein: recombinant; tags: N-terminal GST; dsDNA, one strand shown. In outline:
as §1

The next experiment addresses CRX (Homo sapiens, UniProt O43186 1-299). The following applies: protein: recombinant; tags: N-terminal GST; dsDNA, one strand shown. The method in brief: as §1
The next experiment concerns the target ETV1 (Homo sapiens, UniProt P50549 1-477). Particulars: protein: recombinant; tags: N-terminal GST; dsDNA, one strand shown. The method in brief: as §1
The next experiment has as its target T6, ERF (Homo sapiens, UniProt P50548 1-548).
T6 sequence: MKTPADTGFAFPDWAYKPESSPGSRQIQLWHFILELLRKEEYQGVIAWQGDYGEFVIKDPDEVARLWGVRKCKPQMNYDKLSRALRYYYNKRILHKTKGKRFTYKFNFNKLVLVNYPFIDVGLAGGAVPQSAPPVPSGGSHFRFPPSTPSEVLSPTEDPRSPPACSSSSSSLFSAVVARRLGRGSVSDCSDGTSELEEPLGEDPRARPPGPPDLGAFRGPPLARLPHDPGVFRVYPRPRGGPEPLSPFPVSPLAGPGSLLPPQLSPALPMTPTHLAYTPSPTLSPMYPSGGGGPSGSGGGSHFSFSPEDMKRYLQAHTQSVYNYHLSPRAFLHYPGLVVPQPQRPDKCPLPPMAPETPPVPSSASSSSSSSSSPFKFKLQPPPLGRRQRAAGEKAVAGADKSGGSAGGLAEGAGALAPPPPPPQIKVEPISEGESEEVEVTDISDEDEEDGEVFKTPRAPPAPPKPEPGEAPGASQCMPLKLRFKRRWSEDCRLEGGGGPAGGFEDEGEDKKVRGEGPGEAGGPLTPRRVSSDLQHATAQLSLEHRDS
Particulars: protein: recombinant; tags: N-terminal GST; dsDNA, one strand shown. In outline: as §1

In another experiment the target is T7, ETV3L (Homo sapiens, UniProt Q6ZN32 1-361).
T7 sequence: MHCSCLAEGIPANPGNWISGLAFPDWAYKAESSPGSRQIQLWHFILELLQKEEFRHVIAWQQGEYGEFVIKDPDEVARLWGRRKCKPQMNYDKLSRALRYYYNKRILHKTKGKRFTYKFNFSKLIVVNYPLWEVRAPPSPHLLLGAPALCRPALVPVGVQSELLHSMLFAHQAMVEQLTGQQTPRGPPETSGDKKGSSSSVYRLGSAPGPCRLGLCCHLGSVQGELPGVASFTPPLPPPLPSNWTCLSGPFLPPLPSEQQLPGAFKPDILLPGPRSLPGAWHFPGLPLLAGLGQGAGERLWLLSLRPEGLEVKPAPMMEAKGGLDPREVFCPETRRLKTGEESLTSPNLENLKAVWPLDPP
The following applies: protein: recombinant; tags: N-terminal GST; dsDNA, one strand shown. The method in brief: as §1

The target of the next experiment is T8, ETS2 (Homo sapiens, UniProt P15036 1-469).
T8 sequence: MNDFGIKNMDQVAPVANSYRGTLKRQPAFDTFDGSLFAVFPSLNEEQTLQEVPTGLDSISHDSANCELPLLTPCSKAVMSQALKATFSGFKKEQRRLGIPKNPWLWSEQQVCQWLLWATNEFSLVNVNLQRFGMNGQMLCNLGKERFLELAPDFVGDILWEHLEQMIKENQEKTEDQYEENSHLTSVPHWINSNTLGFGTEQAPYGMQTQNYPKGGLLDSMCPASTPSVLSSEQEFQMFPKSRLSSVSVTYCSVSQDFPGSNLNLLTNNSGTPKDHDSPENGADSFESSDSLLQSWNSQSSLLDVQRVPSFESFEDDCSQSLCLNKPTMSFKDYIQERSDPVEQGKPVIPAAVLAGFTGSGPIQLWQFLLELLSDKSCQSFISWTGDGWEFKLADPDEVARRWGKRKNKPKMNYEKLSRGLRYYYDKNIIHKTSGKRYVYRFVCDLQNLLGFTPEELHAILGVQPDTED
The following applies: protein: recombinant; tags: N-terminal GST; dsDNA, one strand shown. In outline:
as §1

In a further experiment the target is T9, SPDEF (Homo sapiens, UniProt O95238 1-335).
T9 sequence: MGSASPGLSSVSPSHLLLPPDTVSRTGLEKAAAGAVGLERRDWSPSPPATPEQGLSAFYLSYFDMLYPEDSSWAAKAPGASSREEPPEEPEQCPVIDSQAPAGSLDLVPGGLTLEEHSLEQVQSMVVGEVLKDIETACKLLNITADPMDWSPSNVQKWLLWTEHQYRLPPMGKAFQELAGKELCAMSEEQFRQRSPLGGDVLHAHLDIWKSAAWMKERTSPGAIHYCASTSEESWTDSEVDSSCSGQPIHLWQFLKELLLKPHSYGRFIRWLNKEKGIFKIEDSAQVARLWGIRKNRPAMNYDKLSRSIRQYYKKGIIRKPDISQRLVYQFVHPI
Particulars: protein: recombinant; tags: N-terminal GST; dsDNA, one strand shown. The method in brief: as §1

A further experiment deals with T10, ETV7 (Homo sapiens, UniProt Q9Y603 1-341).
T10 sequence: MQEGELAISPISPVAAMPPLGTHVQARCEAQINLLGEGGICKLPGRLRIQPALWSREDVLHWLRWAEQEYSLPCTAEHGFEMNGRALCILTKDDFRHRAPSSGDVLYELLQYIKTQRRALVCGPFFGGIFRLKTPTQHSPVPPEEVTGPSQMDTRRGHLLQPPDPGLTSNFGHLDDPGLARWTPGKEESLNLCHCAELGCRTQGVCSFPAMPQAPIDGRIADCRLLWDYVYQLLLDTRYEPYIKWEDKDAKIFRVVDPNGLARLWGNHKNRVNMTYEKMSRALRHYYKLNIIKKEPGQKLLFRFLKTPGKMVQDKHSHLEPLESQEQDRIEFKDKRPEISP
Particulars: protein: recombinant; tags: N-terminal GST; dsDNA, one strand shown. The method in brief:
as §1

The target in another experiment is T11, ELF5 (Homo sapiens, UniProt Q9UKW6-2 1-255).
T11 sequence: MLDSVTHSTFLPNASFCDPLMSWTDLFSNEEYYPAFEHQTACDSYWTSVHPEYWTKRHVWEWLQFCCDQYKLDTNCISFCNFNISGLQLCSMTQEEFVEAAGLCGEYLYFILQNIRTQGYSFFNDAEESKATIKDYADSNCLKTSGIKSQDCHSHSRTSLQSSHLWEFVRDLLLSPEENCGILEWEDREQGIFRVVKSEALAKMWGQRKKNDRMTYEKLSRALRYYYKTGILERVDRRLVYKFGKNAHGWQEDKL
The following applies: protein: recombinant; tags: N-terminal GST; dsDNA, one strand shown. In outline: as §1

A further experiment concerns the target T12, ETV3 (Homo sapiens, UniProt P41162-2 1-143).
T12 sequence: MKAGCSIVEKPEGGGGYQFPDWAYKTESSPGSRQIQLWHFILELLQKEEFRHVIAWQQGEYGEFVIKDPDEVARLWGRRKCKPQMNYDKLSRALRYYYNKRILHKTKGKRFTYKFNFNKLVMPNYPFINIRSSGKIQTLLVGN
The following applies: protein: recombinant; tags: N-terminal GST; dsDNA, one strand shown. The method in brief:
as §1

In the next experiment the target is ETV6 (Homo sapiens, UniProt P41212 1-452). Particulars: protein: recombinant; tags: N-terminal GST; dsDNA, one strand shown. The method in brief:
as §1

CRX, sequence (O43186 whole entry): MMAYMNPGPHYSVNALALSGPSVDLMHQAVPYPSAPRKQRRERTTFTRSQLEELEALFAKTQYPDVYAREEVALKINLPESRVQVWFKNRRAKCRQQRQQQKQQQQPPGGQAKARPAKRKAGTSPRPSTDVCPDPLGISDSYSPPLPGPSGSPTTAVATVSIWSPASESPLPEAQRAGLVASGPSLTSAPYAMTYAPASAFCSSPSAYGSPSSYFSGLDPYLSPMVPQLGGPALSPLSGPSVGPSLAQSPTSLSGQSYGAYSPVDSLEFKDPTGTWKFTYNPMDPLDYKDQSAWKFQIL
ETV5, sequence (P41161 whole entry): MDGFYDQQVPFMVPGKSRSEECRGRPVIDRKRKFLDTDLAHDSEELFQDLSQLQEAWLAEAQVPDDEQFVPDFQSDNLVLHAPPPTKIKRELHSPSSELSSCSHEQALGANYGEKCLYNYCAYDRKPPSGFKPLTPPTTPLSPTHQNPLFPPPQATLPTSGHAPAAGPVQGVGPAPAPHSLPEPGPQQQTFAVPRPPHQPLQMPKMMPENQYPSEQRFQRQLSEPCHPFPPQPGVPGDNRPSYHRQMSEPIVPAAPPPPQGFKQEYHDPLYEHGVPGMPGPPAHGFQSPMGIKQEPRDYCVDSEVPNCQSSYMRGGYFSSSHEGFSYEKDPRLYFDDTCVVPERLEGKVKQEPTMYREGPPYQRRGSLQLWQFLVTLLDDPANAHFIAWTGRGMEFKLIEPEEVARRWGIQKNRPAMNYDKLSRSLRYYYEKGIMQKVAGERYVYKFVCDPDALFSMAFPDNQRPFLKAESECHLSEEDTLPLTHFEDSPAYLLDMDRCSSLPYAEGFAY
ETV1, sequence (P50549 whole entry): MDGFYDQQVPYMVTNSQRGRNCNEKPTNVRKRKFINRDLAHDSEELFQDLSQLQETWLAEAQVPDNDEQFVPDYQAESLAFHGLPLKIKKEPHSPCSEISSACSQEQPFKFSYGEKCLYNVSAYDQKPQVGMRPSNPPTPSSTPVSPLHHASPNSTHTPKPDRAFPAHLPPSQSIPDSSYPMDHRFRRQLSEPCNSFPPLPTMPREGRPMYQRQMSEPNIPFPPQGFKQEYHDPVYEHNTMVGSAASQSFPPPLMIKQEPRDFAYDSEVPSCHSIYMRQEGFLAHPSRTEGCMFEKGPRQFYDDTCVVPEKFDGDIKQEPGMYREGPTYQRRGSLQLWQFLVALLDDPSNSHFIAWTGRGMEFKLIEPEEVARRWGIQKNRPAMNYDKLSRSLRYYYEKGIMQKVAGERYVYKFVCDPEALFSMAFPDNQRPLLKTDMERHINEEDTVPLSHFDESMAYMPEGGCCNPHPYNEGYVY
ETV6, sequence (P41212 whole entry): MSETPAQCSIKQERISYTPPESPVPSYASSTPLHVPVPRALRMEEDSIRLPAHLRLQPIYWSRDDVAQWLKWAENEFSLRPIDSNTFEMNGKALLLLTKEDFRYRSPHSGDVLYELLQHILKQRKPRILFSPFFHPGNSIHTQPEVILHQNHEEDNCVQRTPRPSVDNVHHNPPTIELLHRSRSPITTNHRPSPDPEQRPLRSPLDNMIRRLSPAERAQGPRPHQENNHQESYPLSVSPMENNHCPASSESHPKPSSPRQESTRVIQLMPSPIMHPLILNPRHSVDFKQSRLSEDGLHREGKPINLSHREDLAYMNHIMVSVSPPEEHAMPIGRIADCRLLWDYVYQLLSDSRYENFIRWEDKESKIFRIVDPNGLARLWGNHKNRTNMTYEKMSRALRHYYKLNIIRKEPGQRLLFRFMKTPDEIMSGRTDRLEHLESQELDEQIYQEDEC

For CACGCT, the binding signal with FEV is 1.32 fold enrichment (6-mer frequency, TF over GST control); with ETV5, 1.34 fold enrichment (6-mer frequency, TF over GST control); in the experiment with HSF1, 1.19 fold enrichment (6-mer frequency, TF over GST control); with SPIC, 1.23 fold enrichment (6-mer frequency, TF over GST control); with ELF4, 1.43 fold enrichment (6-mer frequency, TF over GST control); in the experiment with ELK4, 1.36 fold enrichment (6-mer frequency, TF over GST control). In addition, the binding signal with ETV2 is 1.27 fold enrichment (6-mer frequency, TF over GST control); in the experiment with ELF3, 1.4 fold enrichment (6-mer frequency, TF over GST control); with CRX, 1.17 fold enrichment (6-mer frequency, TF over GST control); in the experiment with ETV1, 1.34 fold enrichment (6-mer frequency, TF over GST control); in the experiment with ERF, 1.35 fold enrichment (6-mer frequency, TF over GST control); with ETV3L it was 1.37 fold enrichment (6-mer frequency, TF over GST control). The binding signal in the experiment with ETS2 was 1.31 fold enrichment (6-mer frequency, TF over GST control); with SPDEF, 1.35 fold enrichment (6-mer frequency, TF over GST control); with ETV7, 1.36 fold enrichment (6-mer frequency, TF over GST control); with ELF5, 1.25 fold enrichment (6-mer frequency, TF over GST control); in the experiment with ETV3 it was 1.37 fold enrichment (6-mer frequency, TF over GST control); in the experiment with ETV6, 1.34 fold enrichment (6-mer frequency, TF over GST control).
